Reference: PubChem BioAssay AID1626 (SRMLSC, 2009)
The whole screen tested about 220,000 compounds, of which about 2,000 (0.91%) were called active. Another 2% or so got no clear call; they are omitted. Only a sample is shown. Results with a measured potency or affinity are listed apart. A number with no mark means an inactive call. Rule as the data show it: inconclusive = inhibition above about 80% without an active follow-up result; inactive = below that; test concentration not stated here.

test: M. tuberculosis H37Rv growth inhibitors, H37Rv strain (AID 1626); details: hits give high values, concentration not given here;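 also: bacteria incubated seven days before Alamar blue readout; 0% = bacteria only wells and 100% = bacteria with antibiotic wells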

Row | Structure (SMILES) | inhibition [%]
1 | CN(CCc1ccccn1)C(=S)Nc1ccc(Cl)c(Cl)c1 | 3.62
2 | COc1ccc(NS(=O)(=O)c2cnc[nH]2)cc1 | 5.45
3 | Cc1[nH]n(-c2ccccc2)c(=O)c1C(=O)c1ccccc1 | -0.23
4 | Cc1[nH]n(-c2ccccc2)c(=O)c1C(=O)c1ccc(Cl)cc1 | -3.87
5 | CCn1c(=O)c(=O)[nH]c2cc(C(=O)N3CCN(c4ccccc4F)CC3)ccc21 | 7.44
6 | Nc1ccc(C(=O)OCC(=O)N2c3ccccc3Sc3ccccc32)cc1[N+](=O)[O-] | -1.19
7 | Cc1cccc(C)c1N=Cc1c(O)n(-c2nccs2)c(=O)c2ccccc12 | 2.79
8 | Cc1ccc(N=Cc2c(O)n(-c3nccs3)c(=O)c3ccccc23)cc1 | -4.95
9 | Cc1cc(C(=O)N/N=C/c2ccc(-c3ccc(C)c(Cl)c3)o2)n[nH]1 | 56.6
10 | Clc1ccc(Cl)c(-c2ccc(/C=N/c3ncn[nH]3)o2)c1 | 6.69
11 | COc1cccc(CN(C)Cc2nc3cc(C(F)(F)F)ccc3c(=O)[nH]2)c1 | 4.79
12 | CSc1ccc(CN(C)Cc2nc3cc(C(F)(F)F)ccc3c(=O)[nH]2)cc1 | 91.3
13 | CC(C)C(=O)NNC(=O)c1c(O)c2ccccc2[nH]c1=O | -10.7
14 | Cc1cc(C)n(-c2ncc3c(n2)N(CCO)CCOC3=O)n1 | 10.4
15 | N#Cc1ccc(/C=C/C(=O)O)cc1 | -0.8
16 | CCN(CC)c1ccc(/C=C/C(=O)c2cccnc2)cc1 | 16.5
17 | CN(C)c1ccc(/C=C/C(=O)c2cccnc2)cc1 | 3.22
18 | O=C(/C=C/c1cccc(O)c1)c1cccnc1 | 53.2
19 | O=C(/C=C/c1ccc([N+](=O)[O-])cc1)c1cccnc1 | 11.1
20 | O=C(/C=C/c1ccccc1Cl)c1cccnc1 | -7.55
21 | O=C(/C=C/c1ccccc1)c1ccccc1 | 10.5

Row | Structure (SMILES) | inhibition [%]
22 | O=C(/C=C/c1cccnc1)c1ccc(O)cc1 | -0.25
23 | CC(C)(C)CC(C)(C)NC(=S)NC1CCN(Cc2ccccc2)CC1 | -15.9
24 | Cc1ccc(NC(=S)Nc2cccc(-c3n[nH]c(=S)o3)c2)cc1 | 10.2
25 | O=C(COC(=O)/C=C/c1ccc(Cl)cc1)NCCC1=CCCCC1 | -4.53
26 | Cc1cccc(C(=O)NCC2CCCO2)c1 (configuration not stated) | -2.3
27 | Cc1ccc(CNC(=O)C(=O)NCC2OCCN2S(=O)(=O)c2cccs2)cc1 (configuration not stated) | -2.36
28 | CCOC(=O)c1c[nH]n(-c2ccc(C)cc2)c1=O | -7.4
29 | Cc1onc(-c2ccccc2Cl)c1C(=O)Nc1ncn[nH]1 | 6.99
30 | CCOC(=O)C1CCCN(Cc2cc(Br)c(OC)cc2OC)C1 (configuration not stated) | 1.19
31 | Cc1cc(C(=O)N(CCC#N)Cc2cccs2)no1 | -6.57
32 | CCOc1ccc(C(C)NC(=O)C2CCC2)cc1 (configuration not stated) | 1.59
33 | COCc1nnc(SCC(=O)NCc2ccccc2)n1-c1ccccc1 | -6.68
34 | COc1ccccc1NC(=O)C1=C(C)NC2=C(C(=O)CCC2)C1c1ccc2c(c1)OCO2 (configuration not stated) | -0.94
35 | O=C(/C=C/c1ccc(Cl)c([N+](=O)[O-])c1)Nc1cccnc1 | -11.5
36 | O=C(/C=C/c1ccc(Cl)c([N+](=O)[O-])c1)NCc1cccnc1 | 2.22
37 | Cc1nc(C(=O)Nc2ccc(F)cc2)nn1-c1ccc([N+](=O)[O-])cc1 | -5.91
38 | CCC1(C)Cc2ccccc2C(Nc2c(C)n(C)n(-c3ccccc3)c2=O)=N1 (configuration not stated) | -6.85
39 | Cc1nc(-c2cccc(NC(=O)C3CCCCC3)c2)cs1 | -1.02
40 | COc1cccc(-c2nc(-c3ccc4c(c3)NC(=O)CO4)cs2)c1 | 22.4
41 | COc1ccccc1Nc1nc(-c2ccc3c(c2)NC(=O)CO3)cs1 | -3.16
42 | CCC(C(=O)Nc1cc(Cl)c(OC)cc1OC)c1ccccc1 (configuration not stated) | -3.66

Row | Structure (SMILES) | inhibition [%]
43 | CC(=O)OC(C(=O)Nc1ccccc1)C(C)S(=O)(=O)c1ccccc1 (configuration not stated) | -4.23
44 | O=C(Nc1ccccc1Cl)O/N=C/c1ccncc1 | -1.05
45 | CC(C)C(=O)Nc1ccc(C(=O)NNC(=O)NC2CCCCC2)cc1 | -3.11
46 | COc1cccc(NC2c3ccccc3C(=O)N2Cc2ccccc2Cl)c1 (configuration not stated) | 8.87
47 | O=C(COC(=O)c1ccc2ccccc2n1)c1ccc(F)cc1 | -7.45
48 | O=C(OCc1ccc([N+](=O)[O-])cc1)c1ccc2ccccc2n1 | 40.4
49 | O=C(O)CSc1nc2ccccc2[nH]1 | -9.58
50 | O=C(CSc1nc2ccccc2s1)N1c2ccccc2Sc2ccccc21 | 1.29
51 | COc1ccc(C(C)(C)C)cc1NC(=O)COC(=O)c1ncc(Cl)c(Cl)c1Cl | -2.28
52 | COc1ccc(NC(=O)COC(=O)c2cc(SC)ccc2Cl)c(OC)c1 | 10.1
53 | O=C1c2ccc(Oc3cccc([N+](=O)[O-])c3)cc2C(=O)N1c1ccccn1 | -2.15
54 | O=C1c2cccc3cccc(c23)C(=O)N1CC1CCCO1 (configuration not stated) | 0.46
55 | O=C1c2ccc3c4c(ccc(c24)C(=O)N1Cc1cccnc1)C(=O)N(Cc1cccnc1)C3=O | 7.76
56 | Cc1ccc(N2C(=O)c3cccc4c([N+](=O)[O-])ccc(c34)C2=O)c2cccnc12 | -2.68
57 | O=C1c2ccccc2C(=O)N1CC1CCCO1 (configuration not stated) | -1.11
58 | O=C1c2cccc3cccc(c23)C(=O)N1c1ccccn1 | 2
59 | O=C1c2cccc3c([N+](=O)[O-])ccc(c23)C(=O)N1c1nccs1 | -1.82
60 | O=C1c2cccc3cccc(c23)C(=O)N1Cc1cccnc1 | -2.19
61 | CCOC(=O)c1[nH]c2cc(OC)c(OC)cc2c1NC(=O)CN1CCN(C)CC1 | -4.7
62 | COC(=O)CS(=O)(=O)c1ccc(C)cc1 | -7.54
